According to the supplement of paper PMC6555819:

These sequences were tested on VDR:RXRa (NR concentration 270 nM, RXRa partner concentration 90 nM) (assay: PBM binding z-score (relative to random genomic background probes); higher = stronger binding; sequences stand for … in GC…GCGATTGACAGCGTAGAATGAAGG).
Method: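 Protein-binding microarray (Agilent 4x180K custom design, double-stranded 60-nt probes: 5' GC cap, 34-nt variable region, 24-nt constant primer region; full probe sequence given). Purified or IVT nuclear receptor:RXRα heterodimers (3:1 NR:RXRα, mostly 270:90 nM) or homodimers were incubated for 1 h in PBS with 2% milk and no ligand, then detected with Alexa488 antibodies. Fluorescence from o1-orientation probes (~5 replicates averaged) was converted to z-scores against 500 random hg19 background probes. Variable regions are seed direct-repeat (DR0–DR5) sites, all their single-nucleotide variants and half-site ablations.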

| Sequence | PBM binding z-score |
| --- | --- |
| CAAAATAGGTCAAGGTCAAAGTCGGTTTGTGCCA | 5.51 |
| CCTAGCAGACCAATCTGGGTCACTCAAGGCTTGA | 0.199 |
| ATATGTAGGTTAGGATCATTCAGAAAGTAGGGAA | 0.744 |
| ATCGAAAGGTCGAAGGAGAGTATACCCACCCGAA | 2.23 |
| CCTGCTAGGACAATGGTCAGCTAAAGCAGCTCGC | -0.832 |
| CGTCCGAGGTCAATGCTAGGTCAGTGAAAGCATT | 5.63 |
| CTATGTAGGATAAGGGGGTCATTCAGTTTGAAAG | 6.5 |
| ATATGTAGGTTAGGGTCATTCGGAAAGTAGGGAA | 4.45 |
| ATATCTAGGTAAAAGTTCAGTGAATCCCGAGGAT | 1.59 |
| GATACACGGTCAAGGCCAGAGTACGCGTATTGAT | -0.0304 |
| CTTAGTTGGTCAGGAGGTCACACACCGGATATGA | 3.78 |
| CGAACTAGCTCAAGGACAGTGAATCTCCGCACGC | -0.322 |
| ATATGTAGGTTCGGGTCATTCAGAAAGTAGGGAA | 3.72 |
| TAGCCTAGGTCATTCAGGGGCTAGTATAGAAAGC | 2.8 |
| CGAACTAAGTCATCCAGGACAGTGAATACATTGA | 0.524 |
| ATCTAAAGGTCGAAGGTGAGTATACCCACCCGAA | 2.95 |
| CCTACGGGGCCAAAGGTCATTGATTCCAATGCTC | 5.3 |
| CCGAGTAGGTTACGAGGCGGCATTCAGTGCGAAT | -0.141 |
| TATACAGGGTCAAAGGGCAGAGTACGAATGTCGA | 5.43 |
| ACTAGCAGGCCAAAGGTCACTCAAGATTAGTCCG | 4.05 |

| Sequence | PBM binding z-score |
| --- | --- |
| ATCTCTAGGTAAATGTTCAGTGAATCCCGAGGAT | -0.0606 |
| CCGACTGGGGCAAAGGTTACCATGCTCAGTACGA | 1.64 |
| CCTAGCAGGCCAGGGTCACCCAAGCATTTCGCTT | 2.96 |
| CTATGTAGGTAAAGGGGGTCATTCAGTTTGAAAG | 6.95 |
| TTTAGTTGGTCAAAGGTCACACACTCGAAATGCG | 5.36 |
| CCTACAGGGCCAAGGTCATTGATCAGTCAAAGCA | 3.39 |
| GCTTACGGGTCAAAGGTTAAAGCATGAATAGAAT | 5.38 |
| CGAACTAGGTCAAAGGAAAGTGAAAGGCGACGTA | 0.89 |
| TCGAGTAGTTTACGGGGGCATTCAGGGATGAAGA | 3.09 |
| TCGAGTAGGTTACGGGGGCATTCAAGGATGAAGA | 3.74 |
| CTCGAAAGGTCGAGCTCAGGTGAGTATACCAAAC | 2.71 |
| CTATGTAGGTTAAGGGGGTCATTAAGTTTGAAAG | 7.64 |
| ATATGTAGGTTACCGGGTCATTCAGTTTGCGCAT | 5.56 |
| CCTACTGGGCCACGAAAGGTAATTGATTCAGTGA | -0.34 |
| CTATGTAGGTTAAGGGGGTCTTTCAGTTTGAAAG | 3.93 |
| CCTACTGGGCCATTGAGAGGTCATTGATCATATG | 3.81 |
| CATCCAAGGTCAAAGGTCAGTGAAGAGATGACGG | 6.71 |
| ATGTGTAGGTTAGGGTCATTCAGAAAGTAGGGAA | 4.65 |
| ACTTACGGGTCAACGGGGTTATAGCACGCGTATA | 7.87 |
| CGTCCAAGGTCAATGCGAGGTCAGTGAAAGCATT | 6.22 |
